NPC1 promoter act: activators of NPC1 promoter; 320,000 tested, 2.4% active; Potency, µM (top dose mostly 9.22 µM), without a hit: top-dose activation, usual class: activators; AID 485313; Huh7 NPC1 promoter luciferase reporter, 24 h; also: % of control where 0% means no effect; nearly all actives have a fitted effect of over 60% in size
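In 1536-well qHTS, Huh7 cells harboring an NPC1 promoter–luciferase construct received compound for 24 h; activation was quantified by luminescence following luciferase reagent addition.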
SMN2 splice up: enhancers of SMN2 splice variant expression. HEK293 SMN2-luciferase splicing reporter, luminescence, 30-36 h. Potency, µM (series often up to 46.1 µM), inactives show at the top dose activity change, positive = activation, actives largely listed as activators. 210,000 tested, 2.8% active; also: % of control where 0% means no effect; nearly all actives have a fitted effect of over 55% in size
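qHTS luciferase splicing reporter: luminescence rises when SMN2 exon 7 is included in transfected HEK293 cells. Compound exposure lasted 30-36 h at 37C, with 4.5 mM final sodium butyrate as control, followed by a ONE-Glo read.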
FLuc modulator: inhibits or activates purified firefly luciferase, miR-21 counter-screen | purified FLuc, Km substrates, luminescence inhibition | AID 588342 | Potency, µM (titrated, usually from 57.5 µM), for the others: at the top dose activity change, negative = inhibition, hits mostly inhibitors | 360,000 tested, 6.9% active | P08659;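 also: plate controls were vehicle for no effect and reference inhibitor for full effect; nearly all actives have a fitted effect of over 55% in size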
Target sequence (P08659 whole entry, looked up): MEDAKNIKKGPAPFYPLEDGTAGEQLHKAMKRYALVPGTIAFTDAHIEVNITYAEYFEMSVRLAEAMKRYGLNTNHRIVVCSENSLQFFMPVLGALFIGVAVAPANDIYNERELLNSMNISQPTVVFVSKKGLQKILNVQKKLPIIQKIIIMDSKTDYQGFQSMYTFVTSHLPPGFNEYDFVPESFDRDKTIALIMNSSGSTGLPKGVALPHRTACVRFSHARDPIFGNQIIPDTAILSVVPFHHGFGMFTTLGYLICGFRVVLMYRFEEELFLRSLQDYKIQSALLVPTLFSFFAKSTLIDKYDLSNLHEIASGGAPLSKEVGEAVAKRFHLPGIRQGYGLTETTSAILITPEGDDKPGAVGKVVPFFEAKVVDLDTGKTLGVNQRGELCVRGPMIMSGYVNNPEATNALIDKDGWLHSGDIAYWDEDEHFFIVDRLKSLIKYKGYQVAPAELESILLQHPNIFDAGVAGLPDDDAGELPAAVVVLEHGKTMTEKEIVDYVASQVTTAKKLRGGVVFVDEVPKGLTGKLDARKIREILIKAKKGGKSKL
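Biochemical qHTS of compounds, final roughly 60 µM downward over six points, against 10 nM purified firefly luciferase using Km concentrations of substrates (10 uM D-luciferin, 10 uM ATP) in Tris acetate pH 7.5 buffer; luminescence output.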
Luc counter: blocks Kinase-Glo luciferase, a counter-screen artifact | Q27757 | Kinase-Glo luciferase, ATP luminescence, 8 min | Potency, µM (series often up to 38.3 µM), for inactives: at the highest dose activity change, negative = inhibition, actives largely listed as inhibitors | 200,000 tested, 0.28% active | AID 1379; also: % is scaled to controls: 0 for no effect and ±100 for the full control effect; nearly all actives have a fitted effect of over 60% in size
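Compounds were added to a substrate mix at pH 7.2 (50 mM imidazole, 10 uM ATP, within the enzyme's linear range), followed by Kinase-Glo detection reagent; luminescence was measured after 8 minutes at ambient temperature.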
Rab9 prom act: Rab9 promoter activation. Huh7 Rab9 promoter-luciferase reporter, luminescence, 24 h. Potency, µM (highest dose often 9.22 µM), for the others: top-dose activation, negative = inhibition, hits mostly activators. 320,000 tested, 2.8% active; also: % of control where 0% means no effect; nearly all actives have a fitted effect of over 60% in size
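Using Huh7 cells stably transfected with Rab9 promoter–luciferase, compounds were incubated 24 h at 37 °C, 5% CO2; luciferase luminescence was read 10 min after reagent addition.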
An asterisk follows results filed as active; ! = not confirmed by another sample; [ ] = remark or other dose. Hits are enriched below; roughly 7.3% of the tested compounds scored in any of these assays. Calls follow the shape of the dose curve; as a rule, active = well fitted curve in the direction sought with a large enough effect; inconclusive = small, poorly fitted or top-dose-only effect, or another doubt; inactive = no such curve, though single readings can be large; an effect the other way counts as inactive or inconclusive. Potency is read from the fitted curve at half-maximal effect.

How did O=C(NNc1nc2c(F)cccc2s1)C1COc2ccccc2O1 (stereo not given) do in these assays?
NPC1 promoter act: 7%; SMN2 splice up: 18%; FLuc modulator: inconclusive; Luc counter: -1%; Rab9 prom act: -4%

How did CSc1ccc(CCNC(=O)CCc2c(C)nc3c(c(C)nn3-c3ccc(C)c(C)c3)c2C)cc1 do in these assays?
SMN2 splice up: -1%; FLuc modulator: 3%

What do the screens show for `CCOC(=O)c1cccc(NC(=O)C2=C(C)C(=O)OC23CCCCC3)c1`?
SMN2 splice up: -3%; FLuc modulator: 12%

What do the screens show for `CCOc1ccc(-c2nn(CC(=O)NC3CCCC3)c3c2cnc2ccc(C)cc23)cc1`?
FLuc modulator: 3%

What do the screens show for `O=C(Nc1nnc(C23CC4CC(CC(C4)C2)C3)s1)c1ccc(N2C(=O)CCC2=O)cc1`?
NPC1 promoter act: 0%; SMN2 splice up: -5%; FLuc modulator: 1%; Luc counter: 1%; Rab9 prom act: 1%

How did Cc1cccc(-c2nc3nc(C)cc(N4CCN(c5ccccc5)CC4)n3n2)c1 do in these assays?
SMN2 splice up: 2%; FLuc modulator: -1%

How did Cc1ccc(-c2ccc(SCC(=O)Nc3cc(C)on3)nn2)cc1 do in these assays?
NPC1 promoter act: 10%; SMN2 splice up: 7%; FLuc modulator: -21%; Luc counter: -2%; Rab9 prom act: inconclusive

What do the screens show for `O=C(CSCc1c(Cl)cccc1Cl)Nc1ccc2c(c1)OCCO2`?
NPC1 promoter act: 13%; SMN2 splice up: 18%; FLuc modulator: 17µM*; Luc counter: 1%; Rab9 prom act: 8%

What do the screens show for `CCOc1ccc(N2C(=O)CC(SCCN)C2=O)cc1` (stereo not given)?
NPC1 promoter act: 1.4µM*; SMN2 splice up: 11µM*; FLuc modulator: 17µM*; Luc counter: -8%; Rab9 prom act: 2.2µM*

How did NC(=O)c1ccccc1OCC(=O)Nc1ccc(Cl)c(Cl)c1 do in these assays?
NPC1 promoter act: 0.35µM*; FLuc modulator: 0.67µM*; Rab9 prom act: 0.35µM*

How did COC(=O)c1ccc2c(c1)C(C)(C)C(/C=C/c1ccc(O)cc1)=[N+]2C do in these assays?
NPC1 promoter act: -37%; SMN2 splice up: -93%; FLuc modulator: 13µM*; Luc counter: inconclusive; Rab9 prom act: -36%

Results for CCc1ccc(-c2cc3c(N4CCN(c5ccccc5)CC4)nccn3n2)cc1 ?
SMN2 splice up: 14µM*; FLuc modulator: 19µM*

Results for CC(=C/c1ccco1)/C=N/NC(=O)c1ccncc1 ?
NPC1 promoter act: 11%; FLuc modulator: 17µM*; Rab9 prom act: 20%

Results for CN(C(=O)C1CCCO1)c1nnc(-c2ccccn2)s1 (stereo not given) ?
NPC1 promoter act: 12%; SMN2 splice up: 3%; FLuc modulator: 15µM*; Luc counter: -4%; Rab9 prom act: 25%

Results for COCCCNC(=O)c1c(NC(=O)Cc2coc3cc(C)cc(C)c23)sc2c1CCCC2 ?
SMN2 splice up: 15%; FLuc modulator: -6%

How did CN(C(=O)c1ccco1)c1nc(-c2ccccc2)cs1 do in these assays?
NPC1 promoter act: 2.5µM*; FLuc modulator: 5.4µM*; Rab9 prom act: 2µM*

What do the screens show for `O=[N+]([O-])c1cccc(/C=N/Nc2ccccn2)c1`?
NPC1 promoter act: inconclusive; SMN2 splice up: 11µM*; FLuc modulator: 3µM*; Luc counter: -1%; Rab9 prom act: 4µM*

How did CCOc1ccc(/C=C2\SC(=S)N(CC(=O)Nc3ccccn3)C2=O)cc1 do in these assays?
NPC1 promoter act: 14%; FLuc modulator: 21µM*; Rab9 prom act: 26%

Results for Cc1cc(/C=C2\SC(N)=NC2=O)c(C)n1-c1ccccc1 ?
NPC1 promoter act: 1.4µM*; SMN2 splice up: 13µM*; FLuc modulator: 0.38µM*; Luc counter: -9%; Rab9 prom act: 2.8µM*

How did COc1ccccc1Oc1ccc(N/C=C/C(=O)c2ccco2)cc1 do in these assays?
NPC1 promoter act: 3.2µM*; SMN2 splice up: 11µM*; FLuc modulator: 5.4µM*; Luc counter: inconclusive; Rab9 prom act: 1.4µM*

How did CCOc1ccc(NC(=O)CSc2nc3c(c(=O)[nH]2)CCCC3)cc1 do in these assays?
FLuc modulator: -2%

Results for CCOc1ccccc1C(=O)Nc1ccc2nc3c(c(Nc4ccc(OC)c(OC)c4)c2c1)CCCC3 ?
SMN2 splice up: -76%; FLuc modulator: 1%

Results for O=C(Nc1nc(-c2ccccc2)cs1)c1ccco1 ?
NPC1 promoter act: inconclusive; FLuc modulator: 15µM*; Rab9 prom act: inconclusive

Results for Cc1[nH][nH]c(=O)c1C(c1ccc(-c2cccc(C(=O)O)c2)o1)c1c(C)[nH][nH]c1=O ?
NPC1 promoter act: 20%; FLuc modulator: 15µM*; Luc counter: -2%; Rab9 prom act: inconclusive

What do the screens show for `C/C(=N\Nc1nc2ccccc2s1)c1cccs1`?
NPC1 promoter act: inconclusive; FLuc modulator: 0.67µM*; Luc counter: -17%; Rab9 prom act: 3.5µM*

What do the screens show for `Nc1ccc2oc(-c3ccccc3Cl)cc(=O)c2c1O`?
NPC1 promoter act: 3.2µM*; SMN2 splice up: 11µM*; FLuc modulator: 6.7µM*; Luc counter: -4%[39.9 µM]; Rab9 prom act: 4µM*

Results for COCCc1nn2c(=O)cc(COC(=O)COc3ccc(F)cc3)nc2s1 ?
FLuc modulator: -4%

How did O=c1c2ccccc2nc(COc2ccccc2)n1/N=C/c1ccc(O)cc1O do in these assays?
NPC1 promoter act: -3%; FLuc modulator: 17µM*; Rab9 prom act: -3%

What do the screens show for `COc1cccc(Nc2nn3c(=O)c4ccccc4nc3s2)c1`?
NPC1 promoter act: inconclusive; FLuc modulator: inconclusive; Rab9 prom act: -6%

What do the screens show for `Cc1cccc(OCCCC(=O)Nc2ccc(Br)cc2)c1`?
NPC1 promoter act: 2%; SMN2 splice up: 14%; FLuc modulator: -1%; Luc counter: 2%; Rab9 prom act: -5%

Results for Cc1csc(NC(=O)c2ccc(Br)s2)n1 ?
NPC1 promoter act: 21%; FLuc modulator: 4.8µM*; Rab9 prom act: 2%

Results for CC1CC(C)CN(C(=O)c2cc3ccccc3o2)C1 (stereo not given) ?
NPC1 promoter act: 23%; FLuc modulator: inconclusive; Rab9 prom act: inconclusive

How did Cc1cccn2c(=O)c(C(=O)N3CCN(c4ccccc4F)CC3)cnc12 do in these assays?
FLuc modulator: 4%
